Only some compounds are listed: those with a hit (about 2.1% of all), similar ones and a draw of the others.
U2OS ROS induce – ROS inducers in U2OS cancer cells, primary screen, cell-based, H2DCF-DA fluorescence; U2OS ROS induction; ROS induction (% of piperlongumine), % at 10 µM; 46,000 compounds, 2% hits; AID 624156, 2012; in the data active = ROS induction above about 79%, passing the limit was not always enough; inconclusive = no clear call, values can overlap the other calls
YB-1 expr inh – inhibitors of YB-1 gene expression, primary screen, cell-based, fluorescence; U2OS, qRT-PCR YB-1 vs CDIP delta delta Cp, 16 h; active compounds read high; zero = DMSO, each unit about twofold; delta delta Cp (YB-1 minus CDIP) (concentration not given with the values); 30,000 compounds, 0.37% hits; AID 434959, 2010;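 active = delta delta Cp rounded down to an integer at or above 3, about 3 SD of DMSO wells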;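 also: higher means less YB-1 transcript or more CDIP transcript relative to DMSO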
Large screens that a line does not name were inactive.

C[C@@H]1CCCCO[C@@H](CN(C)S(=O)(=O)c2cccs2)[C@@H](C)CN([C@H](C)CO)C(=O)c2cc(NS(=O)(=O)c3ccc(Cl)cc3)ccc2O1	none
COc1ccc2c(C)c(CC(C)O)c(=O)oc2c1 (stereo unspecified)	none (no result: YB-1 expr inh)
C[C@@H]1CCCCO[C@@H](CN(C)S(=O)(=O)c2ccc(F)cc2)[C@@H](C)CN([C@H](C)CO)C(=O)c2cc(NC(=O)Nc3ccc(F)cc3)ccc2O1	none
CCCN(C(=O)c1ccc2c(=O)n3c(nc2c1)CCCC3)c1ccc(Cl)c(Cl)c1	none (no result: YB-1 expr inh)
COCCOC(=O)N1C(=O)[C@@]2(c3ccccc31)[C@H](c1ccc(OCCO)cc1)N1[C@H](c3ccccc3)[C@H](c3ccccc3)OC(=O)[C@H]1[C@@H]2C(=O)NC[C@H](O)c1ccccc1	U2OS ROS induce 189
Cc1cccc(CCNC(=S)Nc2ccc3nc4n(c(=O)c3c2)CCCCC4)c1	none (no result: YB-1 expr inh)
N#Cc1c(-c2ccccc2)cc(-c2ccccc2)nc1SCC(O)CS(=O)Cc1ccccc1 (stereo unspecified)	U2OS ROS induce 144 (no result: YB-1 expr inh)
COCCOC(=O)N1C(=O)[C@@]2(c3ccccc31)[C@H](c1ccc(O)cc1)N1[C@H](c3ccccc3)[C@H](c3ccccc3)OC(=O)[C@H]1[C@@H]2C(=O)NC[C@H](O)c1ccccc1	none
CC(C)(C)n1c(O)c(/C=C2/C=c3ccccc3=N2)c(=O)[nH]c1=O	none (no result: YB-1 expr inh)
CCOC(=O)c1c2c(n3ccccc13)C(=O)c1ccccc1C2=O	U2OS ROS induce 210 (no result: YB-1 expr inh)
CC(C)=CCOc1c2ccoc2cc2oc(=O)ccc12	none
C=CCNC(=S)N1CCN(C(c2ccccc2)c2ccccc2)CC1	none (no result: YB-1 expr inh)
C[C@H]1CN([C@@H](C)CO)C(=O)CCCn2nncc2CO[C@@H]1CN(C)CC1CC1	none
C[C@@H]1CCCCO[C@@H](CN(C)C(=O)NC2CCCCC2)[C@@H](C)CN([C@H](C)CO)C(=O)c2cc(NC(=O)Nc3cccc4ccccc34)ccc2O1	U2OS ROS induce 139
CC(C)NC(=O)N(C)C[C@@H]1OCCCC[C@@H](C)Oc2ccc(NS(=O)(=O)c3ccc(Cl)cc3)cc2C(=O)N([C@H](C)CO)C[C@@H]1C	none
O=C(CSc1nc2c(sc3ccccc32)c(=O)n1CC1CCCO1)c1ccccc1 (stereo unspecified)	U2OS ROS induce 112 (no result: YB-1 expr inh)
Cc1ccc(S(=O)(=O)N(C)C[C@@H]2Oc3ccc(NC(=O)Cc4ccccc4)cc3C(=O)N([C@H](C)CO)C[C@H]2C)cc1	none
C[C@@H]1CCCCO[C@@H](CN(C)S(=O)(=O)c2ccc(Cl)cc2)[C@@H](C)CN([C@H](C)CO)C(=O)c2cc(NS(=O)(=O)c3cccs3)ccc2O1	U2OS ROS induce 94
Cc1nc2ccc(S(=O)(=O)NC(C(=O)Nc3ccccc3C)c3ccccc3)cc2s1 (stereo unspecified)	none (no result: YB-1 expr inh)
N#Cc1c(-c2ccco2)cc(-c2cccs2)nc1OCc1ccc(F)cc1	none
Cc1ccc(CNC(=O)CCCc2nnc3n4nc(C)nc4c4ccccc4n23)cc1	none (no result: YB-1 expr inh)
CC1=N/C(=C\c2sccc2C)C(=O)O1	U2OS ROS induce 94
O=C(NC1CCCCC1)C1CCC(Cn2c(=S)[nH]c3ccccc3c2=O)CC1 (stereo unspecified)	none (no result: YB-1 expr inh)
C[C@@H]1CCCCO[C@@H](CN(C)C(=O)Cc2ccccc2)[C@@H](C)CN([C@H](C)CO)C(=O)c2cc(NC(=O)NC3CCCCC3)ccc2O1	U2OS ROS induce 143
O=C1c2ccccc2-c2c(NCCc3ccccc3)c(=O)[nH]c3cccc1c23	U2OS ROS induce 813
COc1ccc([Si](C)(C)[C@H]2[C@H](CCO)O[C@@]3(C(=O)N(Cc4ccc(N5CCOC5=O)cc4)c4ccccc43)[C@@H]2C)cc1	U2OS ROS induce 129.7
COC(=O)/C=c1\sc2n(c1=O)CCN=2	none (no result: YB-1 expr inh)
COc1ccc(C#Cc2ccc3c(c2)[C@]2(C(=O)N3)[C@H](C(=O)N3CCN(c4ncccn4)CC3)[C@H]3C(=O)O[C@H](c4ccccc4)[C@H](c4ccccc4)N3[C@@H]2c2ccccc2OCCO)cc1	none
COCCOC(=O)N1C(=O)[C@@]2(c3cc(C#CCC(C(=O)OC)C(=O)OC)ccc31)[C@H](C(N)=O)[C@H]1C(=O)O[C@H](c3ccccc3)[C@H](c3ccccc3)N1[C@@H]2c1ccccc1OCCO	U2OS ROS induce 161.6
CCCCn1c(SCC(=O)NC2CCCC2)nc2c(sc3ccccc32)c1=O	none (no result: YB-1 expr inh)
CCC(C)c1ccc(NC(=O)C2CC(=O)N(c3ccc(C)cc3)C2)cc1 (stereo unspecified)	none (no result: YB-1 expr inh)
C[C@@H]1CCCCO[C@H](CN(C)C)[C@@H](C)CN([C@H](C)CO)C(=O)c2cc(NC(=O)Nc3ccc(C(F)(F)F)cc3)ccc2O1	none
C[C@H]1CN([C@@H](C)CO)C(=O)c2cc(NC(=O)CCN3CCOCC3)ccc2O[C@H]1CN(C)S(=O)(=O)c1ccccc1	none

Screens (PubChem BioAssay)
